In paper PMC7862700, “An all-to-all approach to the identification of sequence-specific readers for epigenetic DNA modifications on cytosine”:

Assays:
Assay in all cases: DAPPL (digital affinity profiling via proximity ligation, sequencing); 10 mM Tris-HCl pH 7.5, 50 mM NaCl, 1 mM DTT, 4% glycerol, room temperature, 30 min; GST-TFs on glutathione beads, 16-mer random dsDNA library, 0.1% formaldehyde crosslink after washing; high values mean tight binding
Conditions in all cases: protein: recombinant; tags: N-terminal GST; dsDNA, one strand shown
[1] = target: T1, ERF (Homo sapiens, UniProt P50548 1-548)
T1 sequence: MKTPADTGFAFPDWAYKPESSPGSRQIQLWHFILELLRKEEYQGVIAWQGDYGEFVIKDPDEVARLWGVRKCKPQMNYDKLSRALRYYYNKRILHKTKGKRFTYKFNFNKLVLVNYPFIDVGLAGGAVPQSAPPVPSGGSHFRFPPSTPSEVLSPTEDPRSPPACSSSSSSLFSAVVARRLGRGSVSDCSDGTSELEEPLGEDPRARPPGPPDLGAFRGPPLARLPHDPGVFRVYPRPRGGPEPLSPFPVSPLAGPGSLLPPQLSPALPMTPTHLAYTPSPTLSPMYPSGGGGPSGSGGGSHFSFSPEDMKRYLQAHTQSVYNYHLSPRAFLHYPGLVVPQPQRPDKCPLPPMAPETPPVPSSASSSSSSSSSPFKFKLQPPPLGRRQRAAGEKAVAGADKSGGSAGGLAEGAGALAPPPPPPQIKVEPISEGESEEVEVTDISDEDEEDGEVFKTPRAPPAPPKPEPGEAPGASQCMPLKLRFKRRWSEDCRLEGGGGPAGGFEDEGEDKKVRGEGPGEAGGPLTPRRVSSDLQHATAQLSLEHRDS
Summary of the method: (§1)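 Pools of DNA-barcoded human transcription factors, expressed in yeast as GST fusions on glutathione beads and combined with a tag-only sample, were incubated with 200 nmole of a 16-mer random double-stranded DNA library. Incubation took 30 min at room temperature in Tris/NaCl/DTT/glycerol buffer and was followed by washing, 0.1% formaldehyde crosslinking, proximity ligation (BsaI/T4 ligase, 1 h, 37 °C), PCR amplification and sequencing on an Illumina NextSeq500. Binding signal is the ratio of a hexamer's read frequency for a factor to its frequency for the tag-only sample.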

[2] = target: T2, ETV3L (Homo sapiens, UniProt Q6ZN32 1-361)
T2 sequence: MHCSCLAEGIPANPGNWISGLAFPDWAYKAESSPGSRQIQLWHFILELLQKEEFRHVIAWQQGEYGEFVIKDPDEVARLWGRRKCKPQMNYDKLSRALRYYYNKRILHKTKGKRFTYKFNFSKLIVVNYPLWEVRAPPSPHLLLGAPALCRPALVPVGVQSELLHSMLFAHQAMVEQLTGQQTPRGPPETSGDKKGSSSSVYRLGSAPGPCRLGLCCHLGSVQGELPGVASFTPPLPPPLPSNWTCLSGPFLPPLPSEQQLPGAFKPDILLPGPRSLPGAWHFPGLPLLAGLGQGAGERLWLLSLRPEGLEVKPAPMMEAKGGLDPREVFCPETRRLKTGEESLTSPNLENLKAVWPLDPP
Summary of the method: as §1

[3] = target: T3, ETS2 (Homo sapiens, UniProt P15036 1-469)
T3 sequence: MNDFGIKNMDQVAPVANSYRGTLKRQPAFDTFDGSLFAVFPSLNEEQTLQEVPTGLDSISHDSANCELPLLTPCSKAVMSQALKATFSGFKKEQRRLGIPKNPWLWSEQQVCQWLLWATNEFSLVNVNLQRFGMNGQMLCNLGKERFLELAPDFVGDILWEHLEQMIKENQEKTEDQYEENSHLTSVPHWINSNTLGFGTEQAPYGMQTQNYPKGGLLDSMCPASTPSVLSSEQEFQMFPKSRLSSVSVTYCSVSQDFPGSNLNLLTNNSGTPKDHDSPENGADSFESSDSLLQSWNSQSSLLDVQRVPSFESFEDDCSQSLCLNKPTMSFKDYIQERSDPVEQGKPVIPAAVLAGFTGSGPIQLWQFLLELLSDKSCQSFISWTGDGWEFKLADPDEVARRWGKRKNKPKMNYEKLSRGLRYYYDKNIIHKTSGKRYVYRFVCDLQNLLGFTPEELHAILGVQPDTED
Summary of the method: as §1

[4] = target: T4, SPDEF (Homo sapiens, UniProt O95238 1-335)
T4 sequence: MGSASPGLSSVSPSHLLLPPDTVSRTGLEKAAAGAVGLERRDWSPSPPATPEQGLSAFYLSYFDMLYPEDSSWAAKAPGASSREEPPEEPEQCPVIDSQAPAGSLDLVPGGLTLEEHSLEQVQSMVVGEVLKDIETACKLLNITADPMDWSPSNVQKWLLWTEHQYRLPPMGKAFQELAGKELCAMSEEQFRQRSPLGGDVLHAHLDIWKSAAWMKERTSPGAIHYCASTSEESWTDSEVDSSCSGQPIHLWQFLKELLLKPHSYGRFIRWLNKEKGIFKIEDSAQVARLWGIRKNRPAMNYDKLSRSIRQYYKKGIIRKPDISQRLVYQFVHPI
Summary of the method: as §1

[5] = target: T5, ETV7 (Homo sapiens, UniProt Q9Y603 1-341)
T5 sequence: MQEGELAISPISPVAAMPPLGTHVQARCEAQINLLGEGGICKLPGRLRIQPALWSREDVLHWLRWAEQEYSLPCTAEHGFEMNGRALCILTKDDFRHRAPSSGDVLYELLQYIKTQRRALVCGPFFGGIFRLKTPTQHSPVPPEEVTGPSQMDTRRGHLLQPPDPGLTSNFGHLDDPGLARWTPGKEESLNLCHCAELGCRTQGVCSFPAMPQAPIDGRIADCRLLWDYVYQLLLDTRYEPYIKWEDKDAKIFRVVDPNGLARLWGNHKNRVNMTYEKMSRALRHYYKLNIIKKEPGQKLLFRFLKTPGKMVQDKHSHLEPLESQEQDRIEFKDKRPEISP
Summary of the method: as §1

[6] = target: T6, ELF5 (Homo sapiens, UniProt Q9UKW6-2 1-255)
T6 sequence: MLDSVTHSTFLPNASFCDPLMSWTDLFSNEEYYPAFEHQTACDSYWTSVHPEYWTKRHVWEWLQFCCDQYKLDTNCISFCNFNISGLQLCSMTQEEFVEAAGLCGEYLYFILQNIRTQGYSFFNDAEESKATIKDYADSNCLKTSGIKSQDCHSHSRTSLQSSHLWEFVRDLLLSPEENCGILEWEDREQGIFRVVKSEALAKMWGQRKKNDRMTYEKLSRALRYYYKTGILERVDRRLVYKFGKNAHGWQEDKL
Summary of the method: as §1

[7] = target: T7, ETV3 (Homo sapiens, UniProt P41162-2 1-143)
T7 sequence: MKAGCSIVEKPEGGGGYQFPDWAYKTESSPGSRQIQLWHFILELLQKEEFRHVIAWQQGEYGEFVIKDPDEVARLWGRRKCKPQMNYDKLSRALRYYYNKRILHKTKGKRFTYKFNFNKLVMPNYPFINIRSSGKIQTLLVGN
Summary of the method: as §1

[8] = target: ETV6 (Homo sapiens, UniProt P41212 1-452)
Summary of the method: as §1

Sequence of ETV6 (P41212 whole entry): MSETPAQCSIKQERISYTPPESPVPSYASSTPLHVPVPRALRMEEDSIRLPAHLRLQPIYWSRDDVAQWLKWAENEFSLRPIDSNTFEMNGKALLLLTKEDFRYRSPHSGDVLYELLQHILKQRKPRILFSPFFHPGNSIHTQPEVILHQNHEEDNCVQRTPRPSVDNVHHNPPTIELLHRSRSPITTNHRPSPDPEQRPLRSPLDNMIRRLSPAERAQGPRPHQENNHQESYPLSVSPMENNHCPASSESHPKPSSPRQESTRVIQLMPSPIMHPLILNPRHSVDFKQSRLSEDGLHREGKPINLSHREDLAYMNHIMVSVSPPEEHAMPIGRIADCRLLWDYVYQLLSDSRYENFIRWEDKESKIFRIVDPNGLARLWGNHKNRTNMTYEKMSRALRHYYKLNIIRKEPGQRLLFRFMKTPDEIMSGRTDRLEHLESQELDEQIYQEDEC

Question: TCACTT was tested. Which binding signal [1] did it give?
Answer: 1.56 fold enrichment (6-mer frequency, TF over GST control)

Question: What about the binding signal [2] of the same sequence?
Answer: 1.5 fold enrichment (6-mer frequency, TF over GST control)

Question: And the binding signal [3]?
Answer: 1.69 fold enrichment (6-mer frequency, TF over GST control)

Question: And the binding signal [4]?
Answer: 1.73 fold enrichment (6-mer frequency, TF over GST control)

Question: What about the binding signal [5] of the same sequence?
Answer: 1.63 fold enrichment (6-mer frequency, TF over GST control)

Question: And the binding signal [6]?
Answer: 1.79 fold enrichment (6-mer frequency, TF over GST control)

Question: And the binding signal [7]?
Answer: 1.55 fold enrichment (6-mer frequency, TF over GST control)

Question: And the binding signal [8]?
Answer: 1.67 fold enrichment (6-mer frequency, TF over GST control)

Question: What does the source list for TTGGCA?
Answer: binding signal [1]: 1.19 fold enrichment (6-mer frequency, TF over GST control); binding signal [2]: 1.14 fold enrichment (6-mer frequency, TF over GST control); binding signal [3]: 1.13 fold enrichment (6-mer frequency, TF over GST control); binding signal [4]: 1.12 fold enrichment (6-mer frequency, TF over GST control); binding signal [5]: 1.09 fold enrichment (6-mer frequency, TF over GST control); binding signal [6]: 1.01 fold enrichment (6-mer frequency, TF over GST control); binding signal [7]: 1.17 fold enrichment (6-mer frequency, TF over GST control); binding signal [8]: 1.19 fold enrichment (6-mer frequency, TF over GST control)

Question: How did the binding signal [1] turn out when CTACGG was run?
Answer: 1.37 fold enrichment (6-mer frequency, TF over GST control)

Question: And the binding signal [2]?
Answer: 1.42 fold enrichment (6-mer frequency, TF over GST control)

Question: And the binding signal [3]?
Answer: 1.16 fold enrichment (6-mer frequency, TF over GST control)

Question: And the binding signal [4]?
Answer: 1.17 fold enrichment (6-mer frequency, TF over GST control)

Question: What about the binding signal [5] of the same sequence?
Answer: 1.28 fold enrichment (6-mer frequency, TF over GST control)

Question: And the binding signal [6]?
Answer: 1.24 fold enrichment (6-mer frequency, TF over GST control)

Question: And the binding signal [7]?
Answer: 1.29 fold enrichment (6-mer frequency, TF over GST control)

Question: And the binding signal [8]?
Answer: 1.19 fold enrichment (6-mer frequency, TF over GST control)

Question: Which results are given for GCCTAA?
Answer: binding signal [1]: 1.22 fold enrichment (6-mer frequency, TF over GST control); binding signal [2]: 1.22 fold enrichment (6-mer frequency, TF over GST control); binding signal [3]: 1.31 fold enrichment (6-mer frequency, TF over GST control); binding signal [4]: 1.11 fold enrichment (6-mer frequency, TF over GST control); binding signal [5]: 1.19 fold enrichment (6-mer frequency, TF over GST control); binding signal [6]: 1.18 fold enrichment (6-mer frequency, TF over GST control); binding signal [7]: 1.21 fold enrichment (6-mer frequency, TF over GST control); binding signal [8]: 1.13 fold enrichment (6-mer frequency, TF over GST control)

Question: Which results are given for GGACCT?
Answer: binding signal [1]: 1.31 fold enrichment (6-mer frequency, TF over GST control); binding signal [2]: 1.43 fold enrichment (6-mer frequency, TF over GST control); binding signal [3]: 1.41 fold enrichment (6-mer frequency, TF over GST control); binding signal [4]: 1.53 fold enrichment (6-mer frequency, TF over GST control); binding signal [5]: 1.34 fold enrichment (6-mer frequency, TF over GST control); binding signal [6]: 1.27 fold enrichment (6-mer frequency, TF over GST control); binding signal [7]: 1.32 fold enrichment (6-mer frequency, TF over GST control); binding signal [8]: 1.34 fold enrichment (6-mer frequency, TF over GST control)

Question: What does the source list for TTAAAA?
Answer: binding signal [1]: 1.3 fold enrichment (6-mer frequency, TF over GST control); binding signal [2]: 1.27 fold enrichment (6-mer frequency, TF over GST control); binding signal [3]: 1.17 fold enrichment (6-mer frequency, TF over GST control); binding signal [4]: 1.15 fold enrichment (6-mer frequency, TF over GST control); binding signal [5]: 1.26 fold enrichment (6-mer frequency, TF over GST control); binding signal [6]: 1.11 fold enrichment (6-mer frequency, TF over GST control); binding signal [7]: 1.17 fold enrichment (6-mer frequency, TF over GST control); binding signal [8]: 1.19 fold enrichment (6-mer frequency, TF over GST control)

Question: Which results are given for CCCCTC?
Answer: binding signal [1]: 1.43 fold enrichment (6-mer frequency, TF over GST control); binding signal [2]: 1.4 fold enrichment (6-mer frequency, TF over GST control); binding signal [3]: 1.33 fold enrichment (6-mer frequency, TF over GST control); binding signal [4]: 1.33 fold enrichment (6-mer frequency, TF over GST control); binding signal [5]: 1.24 fold enrichment (6-mer frequency, TF over GST control); binding signal [6]: 1.24 fold enrichment (6-mer frequency, TF over GST control); binding signal [7]: 1.28 fold enrichment (6-mer frequency, TF over GST control); binding signal [8]: 1.28 fold enrichment (6-mer frequency, TF over GST control)

Question: What does the source list for TCTCTC?
Answer: binding signal [1]: 1.31 fold enrichment (6-mer frequency, TF over GST control); binding signal [2]: 1.38 fold enrichment (6-mer frequency, TF over GST control); binding signal [3]: 1.2 fold enrichment (6-mer frequency, TF over GST control); binding signal [4]: 1.28 fold enrichment (6-mer frequency, TF over GST control); binding signal [5]: 1.11 fold enrichment (6-mer frequency, TF over GST control); binding signal [6]: 1.24 fold enrichment (6-mer frequency, TF over GST control); binding signal [7]: 1.37 fold enrichment (6-mer frequency, TF over GST control); binding signal [8]: 1.27 fold enrichment (6-mer frequency, TF over GST control)

Question: ACATTA was tested. Which binding signal [1] did it give?
Answer: 1.21 fold enrichment (6-mer frequency, TF over GST control)

Question: What about the binding signal [2] of the same sequence?
Answer: 1.15 fold enrichment (6-mer frequency, TF over GST control)

Question: And the binding signal [3]?
Answer: 1.19 fold enrichment (6-mer frequency, TF over GST control)

Question: And the binding signal [4]?
Answer: 1.12 fold enrichment (6-mer frequency, TF over GST control)

Question: And the binding signal [5]?
Answer: 1.15 fold enrichment (6-mer frequency, TF over GST control)

Question: And the binding signal [6]?
Answer: 1.1 fold enrichment (6-mer frequency, TF over GST control)

Question: What about the binding signal [7] of the same sequence?
Answer: 1.15 fold enrichment (6-mer frequency, TF over GST control)

Question: And the binding signal [8]?
Answer: 1.16 fold enrichment (6-mer frequency, TF over GST control)
